Bioassay records (PubChem)
G9a inh: blocks human histone lysine methyltransferase G9a; Q96KQ7; G9a H3K9 monomethylation, AlphaScreen, 2 h; Potency, µM (doses to about 102 µM), usual class: inhibitors; hit rate 8.8% among 350,000; note: nearly all actives have a fitted effect of over 75% in size
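Using a bead-based AlphaScreen, monomethylated H3K9 product from 2 h room-temperature reactions (G9a 20 nM, peptide 500 nM, SAM 20 uM) was detected with 0.5 ug/mL rabbit anti-H3K9me1 antibody.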
JMJD2A Tudor: inhibitors of human JMJD2A Tudor domain | O75164 | AlphaScreen JMJD2A-Tudor / H3K4me3 peptide binding | Potency, µM (top dose mostly 114 µM), usual class: inhibitors | hit rate 4.4% among 390,000; note: nearly all actives have a fitted effect of over 50% in size
PLK1 PBD block: blocks phosphopeptide binding to human PLK1 polo-box domain. P53350. Plk1 PBD binding of FITC phosphopeptide, fluorescence polarization. Potency, µM, most hits filed as inhibitors. hit rate 2.8% among 360,000. AID 720504; note: series mostly up to about 57 µM; nearly all actives have a fitted effect of over 65% in size
BAZ2B block: inhibitors of human BAZ2B bromodomain. Potency, µM (titrated, usually from 114 µM), actives largely listed as inhibitors. AID 504333. hit rate 4.4% among 360,000. AlphaScreen BAZ2B-H3K14Ac peptide displacement; note: nearly all actives have a fitted effect of over 60% in size
Target sequence (Q9UIF8 whole entry, looked up): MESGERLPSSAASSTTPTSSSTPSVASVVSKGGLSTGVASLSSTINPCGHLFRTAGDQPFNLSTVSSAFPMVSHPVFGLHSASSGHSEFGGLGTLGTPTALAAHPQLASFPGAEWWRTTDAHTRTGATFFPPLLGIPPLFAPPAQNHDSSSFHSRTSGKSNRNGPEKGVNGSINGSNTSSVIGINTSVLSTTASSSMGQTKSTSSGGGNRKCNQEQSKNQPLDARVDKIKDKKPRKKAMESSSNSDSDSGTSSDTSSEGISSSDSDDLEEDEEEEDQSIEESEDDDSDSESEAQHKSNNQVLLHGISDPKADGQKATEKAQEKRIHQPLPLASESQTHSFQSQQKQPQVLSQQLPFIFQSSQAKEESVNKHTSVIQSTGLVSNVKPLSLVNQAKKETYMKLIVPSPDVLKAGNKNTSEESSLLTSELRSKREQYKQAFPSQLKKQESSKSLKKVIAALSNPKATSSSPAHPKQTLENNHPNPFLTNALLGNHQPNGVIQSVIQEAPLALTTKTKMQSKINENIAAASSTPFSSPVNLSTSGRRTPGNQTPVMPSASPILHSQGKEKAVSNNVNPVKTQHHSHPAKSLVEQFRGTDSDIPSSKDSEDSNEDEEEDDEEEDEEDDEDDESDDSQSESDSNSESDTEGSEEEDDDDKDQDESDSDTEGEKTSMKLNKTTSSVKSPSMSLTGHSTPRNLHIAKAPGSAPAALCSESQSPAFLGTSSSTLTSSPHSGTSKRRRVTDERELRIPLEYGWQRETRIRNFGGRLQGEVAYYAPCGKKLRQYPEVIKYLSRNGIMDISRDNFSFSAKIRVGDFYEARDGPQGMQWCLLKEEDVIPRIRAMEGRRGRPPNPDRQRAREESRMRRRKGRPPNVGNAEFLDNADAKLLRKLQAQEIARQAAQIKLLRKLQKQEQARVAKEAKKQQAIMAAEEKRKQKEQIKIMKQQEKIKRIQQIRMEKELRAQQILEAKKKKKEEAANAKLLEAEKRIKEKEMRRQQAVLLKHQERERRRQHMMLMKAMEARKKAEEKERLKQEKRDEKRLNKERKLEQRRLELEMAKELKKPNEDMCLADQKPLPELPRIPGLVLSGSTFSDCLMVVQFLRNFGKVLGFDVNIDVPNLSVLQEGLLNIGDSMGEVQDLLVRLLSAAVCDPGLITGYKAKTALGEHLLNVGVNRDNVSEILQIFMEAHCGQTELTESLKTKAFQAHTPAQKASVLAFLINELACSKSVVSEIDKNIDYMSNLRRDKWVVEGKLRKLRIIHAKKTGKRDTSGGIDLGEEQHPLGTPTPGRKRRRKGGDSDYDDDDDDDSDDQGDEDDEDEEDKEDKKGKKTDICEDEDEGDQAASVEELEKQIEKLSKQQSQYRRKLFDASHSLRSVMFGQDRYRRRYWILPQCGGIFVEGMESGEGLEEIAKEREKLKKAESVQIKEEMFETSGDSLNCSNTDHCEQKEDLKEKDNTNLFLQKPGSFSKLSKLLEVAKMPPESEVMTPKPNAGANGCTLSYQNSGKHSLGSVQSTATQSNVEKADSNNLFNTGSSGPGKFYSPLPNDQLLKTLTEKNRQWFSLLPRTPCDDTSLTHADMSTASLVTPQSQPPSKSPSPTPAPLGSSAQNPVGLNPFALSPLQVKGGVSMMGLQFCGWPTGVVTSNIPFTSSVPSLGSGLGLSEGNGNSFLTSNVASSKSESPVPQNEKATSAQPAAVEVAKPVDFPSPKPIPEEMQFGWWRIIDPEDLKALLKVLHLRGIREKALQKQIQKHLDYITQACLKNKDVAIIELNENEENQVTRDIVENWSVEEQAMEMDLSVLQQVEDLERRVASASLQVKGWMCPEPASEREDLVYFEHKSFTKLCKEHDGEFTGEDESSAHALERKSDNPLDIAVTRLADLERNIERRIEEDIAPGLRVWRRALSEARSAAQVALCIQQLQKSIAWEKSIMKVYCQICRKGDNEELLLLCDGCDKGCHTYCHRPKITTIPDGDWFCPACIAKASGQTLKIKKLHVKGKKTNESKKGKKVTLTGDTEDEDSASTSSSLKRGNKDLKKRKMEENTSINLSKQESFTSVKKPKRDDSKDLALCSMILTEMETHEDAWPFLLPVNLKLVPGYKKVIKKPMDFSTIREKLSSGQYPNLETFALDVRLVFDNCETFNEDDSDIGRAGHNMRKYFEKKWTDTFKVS
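Protein-peptide AlphaScreen: BAZ2B 50 nM, b-H3K14Ac 50 nM, 1x PBS pH 7.4 + 0.01% Tween-20. Preincubation 30 min RT; cpd 30 min RT (top 110 uM); beads 20 min RT, light-protected.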
ALOX12 inh: blocks human arachidonate 12S-lipoxygenase. AID 1671190. purified 12hLO, xylenol orange hydroperoxide absorbance. Potency, µM (top dose mostly 108 µM), usual class: inhibitors. P18054. hit rate 1.1% among 580,000
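Hydroperoxide product was detected by ferrous iron/xylenol orange as the 573 to 405 nm absorbance ratio. Arachidonic acid at 40 uM (final) was turned over for 30 min at room temperature by 150 nM human 12hLO, pH 7.0 Hepes buffer, after 15 min compound preincubation.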
HP1b chromo inh: HP1-beta chromodomain-methylated histone interaction inhibition; P83916; AlphaScreen HP1-beta / biotin-H3K9me3 peptide binding; Potency, µM (series often up to 114 µM), most hits filed as inhibitors; hit rate 0.56% among 390,000; AID 540317; note: nearly all actives have a fitted effect of over 70% in size
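Compound inhibition of the preformed complex between 50 nM HP1-beta and 50 nM biotinylated H3K9me3 peptide was read by AlphaScreen. Buffer was PBS pH 7.4 with 0.01% Tween-20. Incubations ran 30 min at room temperature, with 10 ug/mL donor/acceptor beads.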
Hits are given with their value; . = inactive; ? = inconclusive; / = no result given; [ ] = another dose, or the depositor's remark. Hits are enriched below; roughly 9% of the tested compounds scored in any of these assays. Calls come from the whole dose curve; as a rule, active = well fitted curve in the direction sought with a large enough effect; inconclusive = small, poorly fitted or top-dose-only effect, or another doubt; inactive = no such curve, though single readings can be large; an effect the other way counts as inactive or inconclusive.

SMILES	G9a inh	JMJD2A Tudor	PLK1 PBD block	BAZ2B block	ALOX12 inh	HP1b chromo inh
COc1ccc(Cl)cc1NC(=O)CN(C)C(=O)Cc1ccc2c(c1)CCC2	/	.	.	.	.	.
COc1ccc(/C=N/NC(=O)c2snnc2C)c(OC)c1OC	.	.	.	.	.	.
CN(CC(=O)Nc1ccc(F)c(F)c1F)C(=O)CCc1nc2sc3c(c2c(=O)[nH]1)CCCC3	50µM	.	.	50µM	18µM	.
COc1ccc(CN2Cc3[nH]nc(-c4cncnc4)c3CC2=O)cc1	/	/	/	/	.	/
Cc1ccc(Cn2c(C3CCN(C(=O)c4cccc(F)c4)CC3)n[nH]c2=O)cc1	/	/	/	/	45µM	/
NC(=O)NC(=O)C(Nc1ccc(N2CCCCC2)cc1)c1ccccc1 (stereo unspecified)	15.8µM	?	.	?	.	?
COc1ccc(SCC(=O)c2cc(C)c(OC(=S)N(C)C)c(C)c2)cc1	40µM	.	.	.	.	.
CCOC(=O)C1CCN(S(=O)(=O)CCNC(=O)c2ccccc2)CC1	.	.	.	.	.	.
COc1ccc(-n2sc3ccccc3c2=O)cc1	/	/	2.67µM	/	?	/
COc1ccc(-c2c(C3C4C=CCC(C)C4C(=O)N3Cc3ccccc3)ccc3ccccc23)cc1OC (stereo unspecified)	/	?	/	/	/	.
S=C(/N=c1/sccn1Cc1ccccc1)NC1CC1	50.1µM	.	.	56.2µM	?	.
Cn1cccc1Cc1nnc(SCC(=O)Nc2ccccc2F)n1CCc1ccccc1	45µM	?	.	?	.	.
COP(=O)(OC)C(=NNS(=O)(=O)c1ccc(C)cc1)c1ccccc1	/	/	.	/	.	/
Cc1c(NC(=O)CSc2ccc(Cl)cc2)c(=O)n(-c2ccccc2)n1C	?	.	.	.	.	.
CN1CCN(C(=O)Nc2cccc3ccccc23)CC1	?	.	.	.	.	.
COc1ccc(C)cc1Nc1n[n+](C)c(-c2ccc(C(=O)O)cc2)s1	?	/	/	.	/	/
O=C(c1ccco1)N1CCN(C(=O)c2ccccc2Oc2ccccc2)CC1	?	.	.	.	.	.
Cc1ccc(-n2c(C)cc(-c3csc(N)n3)c2C)cc1	5.01µM	39.8µM	.	56.2µM	?	?
O=C(NC1CC1)c1cc(-c2ccccc2)nc2ccccc12	/	/	/	/	.	/
CCCS(=O)(=O)NCC1Cn2cccc2C(=O)N1C (stereo unspecified)	/	/	/	/	.	/
COc1ccc(CNC(=O)CN(C)Cc2ccc(C(C)(C)C)cc2)cc1	40µM	2.8µM	.	22µM	.	?
O=C(NNC(=S)NC(=O)c1ccccc1)c1cccnc1	22µM	.	?	.	.	.
CCN(CC)C(=O)c1ncn2c1C(=O)N(C)CC2	/	/	.	/	?	/
Cn1c(Cc2c[nH]c3ccccc23)n[nH]c1=S	?	5µM	.	.	?	.
CC(=O)N(\C=C/C=C/C=C1\Sc2ccccc2C1=O)c1ccccc1	10µM	7.9µM	?	7.1µM	16µM	13µM
SMILES	G9a inh	JMJD2A Tudor	PLK1 PBD block	BAZ2B block	ALOX12 inh	HP1b chromo inh
CCNC(=S)NNC(=O)c1csc(C(C)C)c1	.	.	.	.	.	.
O=C(CSc1nc2ccccc2o1)NC1CCCC1	.	.	.	.	.	.
COc1ccc(/C=C/c2ccc3c(Br)ccc(O)c3n2)cc1	.	.	.	.	.	.
Cc1[nH]c(=O)[nH]c1C(=O)CCCCC(=O)OCC(=O)Nc1ccccn1	1.58µM	0.794µM	.	0.891µM	.	.
CC1CC(C)(C)NC(=S)N1CC(=O)NCc1ccccc1Cl (stereo unspecified)	?	.	.	.	.	.
CCOC(=O)c1c(C)n(-c2ccc(C)cc2)c2ccc(OCC(O)CNCCCO)cc12 (stereo unspecified)	8.9µM	?	.	?	?	.
O=C(NCc1nc(-c2ccccn2)no1)C1COc2ccccc2C1 (stereo unspecified)	/	/	/	/	.	/
O=C(CCSc1ccc(Cl)cc1)Nc1nc2c(s1)CCC2	/	/	/	/	.	/
CCC(=O)Nc1cccc(NC(=S)NC(=O)c2cc3ccccc3o2)c1	.	.	27µM	.	.	.
Cc1cccc(N(C)S(=O)(=O)c2cc3c(cc2C)n(C)c(=O)c(=O)n3C)c1	/	.	.	.	.	.
Cc1cccc2sc(N(CCN(C)C)C(=O)c3ccc4ccccc4c3)nc12	39.8µM	?	.	?	.	.
Cc1cccc2nc(-c3ccco3)c(Nc3ccccc3)n12	?	?	.	40µM	.	.
CCOC(=O)c1[nH]c(C)c(C)c1C	.[12.7 µM]	79µM	?	?	.	.
CCCCn1nc(C(=O)Oc2ccc3c(C)cc(=O)oc3c2)c2ccccc2c1=O	2.8µM	.	.	.	?	.
CCc1c(C)sc(NC(=O)c2ccccc2[N+](=O)[O-])c1C(N)=O	45µM	.	?	.	.	.
Clc1cccc(N/N=C/c2ccncc2)c1	?	?	.	.	?	.
Cc1cc(C)n2[nH]c(=O)c(N=Nc3ccccc3)c2n1	7.9µM	?	.	?	.	.
COc1cc(C2Oc3ccccc3C=C2[N+](=O)[O-])cc(OC)c1OC (stereo unspecified)	/	56.2µM	4.23µM	35.5µM	?	.
CCOC(=O)C1=C(N)OC2=C(C(=O)CC(C)(C)C2)C1c1ccoc1 (stereo unspecified)	?	.[11.4 µM]	21µM	.	.	.
COc1ccc(CCNC(=S)NCCc2c[nH]c3ccccc23)cc1	44.7µM	?	.	35.5µM	44.7µM	.
Cc1ccc(Oc2ccc(/C=N/O)cn2)cc1	.	.[11.4 µM]	3.4µM	?	.	.
Cc1ccc(CSc2nnc(-c3cccc(S(=O)(=O)N4CCOCC4)c3)n2C2CCCC2)cc1	.	.	.	.	.	?
Cc1cnc(NC(=O)CCNC(=O)c2ccc([N+](=O)[O-])cc2)s1	.	?	26.7µM	.	.	?
CC(C)(C)NC(=O)CN(C(=O)Cn1nnc(-c2ccccc2F)n1)c1cccc2c1CCCC2	.	.	.	.	.	.
Cc1ccc(C2=NN(C(=O)CCl)C(c3cccs3)C2)o1 (stereo unspecified)	13µM	.	.	.	?	.
COc1cccc(-n2ccnc2SCC(=O)Nc2ccccc2F)c1	.	?	.	25µM	.	?
COCCN(Cc1ccc(C)c(Br)c1)C(=O)Cn1cnc(S(=O)(=O)N2CCCC2)c1	.	?	9.47µM	.	.	.
CN(C)c1ccc(C(=O)Nc2nc3c(s2)CCCC3)cc1	35µM	79µM	.	?	?	?
